From PubChem BioAssay AID434970 (Sanford-Burnham Center for Chemical Genomics, 2010) come the findings set out here.

Out of some 11,000 compounds screened, about 310 (2.8%) were called active. Rule as the data show it: active = activity change below about -85%; inactive = the rest. Many of the other results were omitted from the sample, so actives are more common in it than they were.

The test system of the assay is intestinal alkaline phosphatase [Mus musculus]. Description: mouse intestinal phosphatase enzyme activation – biochemical, luminescence, single concentration, confirmation (AID 434970). The following applies: purified mouse IAP, CDP-Star luminescence, 30 min, at 10 µM; activation factor: measured here: IAP activation factor, stronger effect = higher value; activity change, negative = activation: stronger effect = lower value.
Regarding `CC[C@]12c3[nH]c4cc(CCC(=O)N(C)C)ccc4c3CCN1C(=O)[C@@H](CC(=O)NCCCN(C)C)C[C@@H]2C(=O)N1CCN(C(=O)C2CC2)CC1`, the activation factor worked out at 1.05 and the activity change, negative = activation is -4.6% (inactive).

For `CCOC(=O)c1c(C)[nH]c(O)c1C=Nc1ccc(C(F)(F)F)cc1`, the activation factor was 0.846 and the activity change, negative = activation was 15.4% (inactive).

Take `Cc1cc(C)c(NC(=S)NC(NC(=O)c2ccccc2)C(Cl)(Cl)Cl)c(C)c1` (stereo unspecified): the activation factor turned out to be 1.28 and the activity change, negative = activation was -28.3% (inactive).

With `O=C1OCCN1C(=O)[C@H]1[C@H](c2ccc([N+](=O)[O-])cc2)C(c2ccccc2)=NN1c1ccc(Br)cc1`, the activation factor was 0.908 and the activity change, negative = activation was 9.2% (inactive).

As for `O=S1(=O)c2ccccc2OC(COCc2ccccc2)CN1Cc1ccccc1` (stereo unspecified), the activation factor was 1.13 and the activity change, negative = activation was -13.2% (inactive).

Consider `COc1ccc(NC(=O)NC[C@@H]2CC[C@@H](Cc3ccc(-c4ccccc4)cc3)O2)cc1`, for which the activation factor is 2.82 and the activity change, negative = activation was -182% (active).

As to `CC(=O)c1cccc(NC(=O)CCNS(=O)(=O)c2cccc(C(C)=O)c2)c1`, the activation factor was determined as 0.929 and the activity change, negative = activation was 7.05% (inactive).

As to `CC(=O)c1ccc(NC(=O)Cn2nc(C)cc2C)cc1`, the activation factor amounted to 0.948 and the activity change, negative = activation is 5.2% (inactive).

On to `C[C@H](CO)N1C[C@H](C)[C@@H](CN(C)S(=O)(=O)c2cccs2)Oc2ccc(NC(=O)Nc3ccc4c(c3)OCO4)cc2C1=O`, for which the activation factor is 1.88 and the activity change, negative = activation was -87.5% (inactive).

Turning to `CCc1cccc(CN2CCC(CNC(=O)Nc3ccc(Cl)cc3)CC2)c1`, the activation factor is 1.68 and the activity change, negative = activation was -67.9% (inactive).

On to `O=C(Nc1cccc(F)c1)N1CCN(C/C=C/c2ccccc2)CC1`, for which the activation factor stood at 0.988 and the activity change, negative = activation is 1.15% (inactive).

Turning to `CCN(CC)S(=O)(=O)c1cccc(C(=O)Nc2cccc(C)c2)c1`, the activation factor turned out to be 0.938 and the activity change, negative = activation was 6.2% (inactive).

In the case of `S=C(NCc1ccccc1)NC1CCSc2ccccc21` (stereo unspecified), the activation factor is 2.51 and the activity change, negative = activation was -151% (active).

As for `COc1cc(NC(=O)NCC2CCN(Cc3ccccc3C)CC2)cc(OC)c1OC`, the activation factor is 2.9 and the activity change, negative = activation was -190% (active).

Turning to `N#Cc1nc(COc2ccc(Cl)cc2)oc1N1CCCCCC1`, the activation factor was 0.964 and the activity change, negative = activation was 3.6% (inactive).

For the molecule `CN=C1N(C)C[C@@H]2[C@@H]3C(=O)N(Cc4ccccc4)C(=O)[C@@H]3[C@](Cc3ccccc3)(C(=O)OC)N12`, the activation factor is 1.16 and the activity change, negative = activation is -16.1% (inactive).

As to `O=C(O)C1C2C=CC(O2)C1C(=O)NCCC1=CCCCC1` (stereo unspecified), the activation factor came out at 1.12 and the activity change, negative = activation is -12.2% (inactive).

As to `CCOC(=O)c1ccc(N2CCN(c3ccc(F)cc3)CC2)c(NC(=O)Nc2cccc(OC)c2)c1`, the activation factor is 1.55 and the activity change, negative = activation is -55% (inactive).

As for `O=C(NCCc1ccncc1)Nc1ccc(Cl)cc1`, the activation factor is 1.09 and the activity change, negative = activation is -8.6% (inactive).

As for `O=C(c1ccc(S(=O)(=O)N2CCCCC2)cc1)N1CCCc2ccccc21`, the activation factor came out at 0.98 and the activity change, negative = activation is 2.05% (inactive).

Turning to `O=C(Nc1ccccc1N1CCN(c2ccccc2)CC1)C12CC3CC(CC(C3)C1)C2`, the activation factor was determined as 0.927 and the activity change, negative = activation was 7.25% (inactive).

On to `COc1ccc(NC(=O)Cc2ccccc2)cc1`, for which the activation factor was found to be 0.897 and the activity change, negative = activation was 10.3% (inactive).

For the molecule `CCOc1cc(/C=N\NC(=O)c2ccc(NC(=O)CC)cc2)ccc1OC(=O)c1ccccc1`, the activation factor was 1.02 and the activity change, negative = activation was -1.9% (inactive).

On to `CCOC(=O)N1CCN(S(=O)(=O)c2ccc3c(c2)SCC(=O)N3)CC1`, for which the activation factor was 1.06 and the activity change, negative = activation was -6.25% (inactive).

With `C#CCOCCOCCOCCNc1nc(N2CCN(C(=O)CCCCCCCCCCNC(=O)[C@H](CCCN=C(N)N)n3cc(C[C@@H](C)CC)nn3)CC2)nc(N2CCN(C(=O)CCCCCCCCCCNC(=O)[C@@H]([C@H](C)CC)n3cc(CCCCCN)nn3)CC2)n1`, the activation factor came to 6.19 and the activity change, negative = activation is -519% (active).

For the molecule `CCN(CC)C(=O)[C@H]1CC(CC(=O)NC/C=C(\C)CCC=C(C)C)C(=O)N2CCc3c([nH]c4ccc(OC)cc34)[C@]12C` (stereo partly specified), the activation factor amounted to 1.25 and the activity change, negative = activation is -24.9% (inactive).

For `CC(=O)c1sc(Nc2nc(C)cc(C)n2)nc1C`, the activation factor amounted to 0.928 and the activity change, negative = activation was 7.2% (inactive).

As for `CCC1CCC(NC(=O)Nc2cccc(OC)c2)CC1` (stereo unspecified), the activation factor came out at 2.37 and the activity change, negative = activation was -137% (active).

In the case of `CCOC(=O)C1=CN(CC)S(=O)(=O)NC1c1ccc(F)c(Cl)c1` (stereo unspecified), the activation factor was 1.1 and the activity change, negative = activation was -9.6% (inactive).

Take `CC/C(=N\n1nnnc1Nc1ccccc1)c1ccccc1`: the activation factor came out at 1.02 and the activity change, negative = activation is -2.45% (inactive).

Regarding `O=C(Nc1ccc(F)c(Cl)c1)Nc1csc2ccccc12`, the activation factor worked out at 2.15 and the activity change, negative = activation is -115% (active).

Consider `Cc1nc(SCN2C(=O)c3ccccc3C2=O)n[nH]1`, for which the activation factor was 0.945 and the activity change, negative = activation is 5.55% (inactive).

Consider `N#C/C(=C1/CCCCCN1)c1nc2ccccc2[nH]1`, for which the activation factor was 1.08 and the activity change, negative = activation was -7.65% (inactive).

Turning to `Cc1ccc(-c2cc(C(F)F)n3ncc(C(=O)N4CCN(c5cccc(C)c5C)CC4)c3n2)cc1`, the activation factor is 0.892 and the activity change, negative = activation is 10.8% (inactive).

Turning to `C#CCOCCOCCOCCNc1nc(N2CCN(C(=O)CCCCCCCCCCNC(=O)[C@H]([C@@H](C)CC)n3cc(CCCCN=C(N)N)nn3)CC2)nc(N2CCN(C(=O)CCCCCCCCCCNC(=O)[C@H]([C@@H](C)CC)n3cc(CCCCN=C(N)N)nn3)CC2)n1`, the activation factor stood at 22.7 and the activity change, negative = activation is -2170% (active).

As for `COc1ccc(C2CC(c3ccccc3Br)=NN2c2ccc(S(N)(=O)=O)cc2)cc1` (stereo unspecified), the activation factor was 1.27 and the activity change, negative = activation was -26.8% (inactive).

As for `COc1ccc(NC(=O)Nc2ccccc2)cc1S(=O)(=O)N1CCCCC1`, the activation factor stood at 2.87 and the activity change, negative = activation is -187% (active).

Turning to `C=CCN(C(=O)CNC(=O)c1ccco1)C(C(=O)NC1CCCCC1)c1ccc(F)cc1` (stereo unspecified), the activation factor was 1.05 and the activity change, negative = activation is -5.3% (inactive).
